# Rows were chosen to be rich in hits. Some 1.4% of all compounds tested hit in one or more screens of this group.
# Vaccinia Venus: inhibitors of vaccinia virus (Venus reporter). Vaccinia virus Venus reporter expression, fluorescence. AID 720580. 330,000 compounds, 0.46% hits. Potency, µM (top dose mostly 36.5 µM), for the others: top-dose activity change, negative = inhibition, most hits filed as inhibitors; calls by dose curve; tested in A549 cells; further: on the % scale 0 is the no-effect control and ±100 the full control effect; nearly all actives have a fitted effect of over 30% in size
# AMA1-RON2 inh: disrupts binding of P. falciparum AMA1 to RON2; AlphaScreen AMA1-biotinylated RON2 peptide binding; Potency, µM (highest dose often 58.2 µM), for the others: at the top dose activity change, negative = inhibition, usual class: inhibitors; 360,000 compounds, 0.2% hits; AID 720542;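 further: 0% = vehicle wells and -100% = peptide control; nearly all actives have a fitted effect of over 45% in size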
#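 AMA1 (3D7) with his tag at 25 nM final met compounds first, then biotinylated RON2 peptide at 25 nM; detection used donor plus acceptor beads, 10 µg/mL apiece, read by AlphaScreen after 30 min at room temperature.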
# AmpC inh no detg: inhibitors of E. coli AmpC beta-lactamase without detergent | P00811 | AmpC nitrocefin hydrolysis, absorbance 480 nm, 0.0001% Triton | Potency, µM (doses to about 57.1 µM), without a hit: top-dose activity change, negative = inhibition, most hits filed as inhibitors | 330,000 compounds, 0.52% hits | AID 485341;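 further: plate controls were no compound for no effect and no enzyme for full effect; nearly all actives have a fitted effect of over 20% in size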
# Target sequence (P00811 whole entry, looked up): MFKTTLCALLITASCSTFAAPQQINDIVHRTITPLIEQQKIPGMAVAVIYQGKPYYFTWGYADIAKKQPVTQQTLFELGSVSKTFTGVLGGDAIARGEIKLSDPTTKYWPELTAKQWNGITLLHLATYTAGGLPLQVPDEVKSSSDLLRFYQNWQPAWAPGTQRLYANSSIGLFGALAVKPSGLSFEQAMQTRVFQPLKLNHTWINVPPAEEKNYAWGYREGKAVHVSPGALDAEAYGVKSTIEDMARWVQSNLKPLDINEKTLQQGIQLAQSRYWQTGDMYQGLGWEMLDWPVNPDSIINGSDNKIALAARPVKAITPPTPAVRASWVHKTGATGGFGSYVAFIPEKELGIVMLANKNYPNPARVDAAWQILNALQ
#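 AmpC (5.3 nM in the dispensed reagent) in 20 mM phosphate pH 7.0 with 0.01% (detergent screen) or 0.0001% Triton X-100 was preincubated with compounds for 15 min at room temperature. Nitrocefin was then added from an 800 uM solution, and hydrolysis was followed at 480 nm.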
# AmpC inh detg: AmpC beta-lactamase inhibition with detergent present | Potency, µM (highest dose often 114 µM), for inactives: at the highest dose activity change, negative = inhibition, hits mostly inhibitors | 370,000 compounds, 0.041% hits | AmpC hydrolysis of nitrocefin, absorbance 480 nm, 0.01% Triton | P00811;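 further: 0% = no-compound wells and -100% = no-enzyme wells; nearly all actives have a fitted effect of over 25% in size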
#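 AmpC (5.3 nM in the dispensed reagent) in 20 mM phosphate pH 7.0 with 0.01% (detergent screen) or 0.0001% Triton X-100 was preincubated with compounds for 15 min at room temperature. Nitrocefin was then added from an 800 uM solution, and hydrolysis was followed at 480 nm.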
# SARS PLP yeast: blocks SARS-CoV papain-like protease in a yeast assay; Potency, µM (titrated, usually from 32.9 µM), for the others: at the top dose activity, positive = growth rescue, usual class: activators; AID 485353; 330,000 compounds, 0.19% hits; S. cerevisiae expressing SARS-CoV PLpro, growth rescue; calls by dose curve; further: 0% is about no effect; nearly all actives have a fitted effect of over 55% in size
# VACV mCherry inh: vaccinia inhibition (mCherry reporter) | Vaccinia virus mCherry reporter infection, fluorescence | Potency, µM (highest dose often 36.5 µM), without a hit: top-dose activity change, negative = inhibition, usual class: inhibitors | 310,000 compounds, 0.63% hits; calls by dose curve; tested in A549 cells; further: on the % scale 0 is the no-effect control and ±100 the full control effect; nearly all actives have a fitted effect of over 35% in size
# Active calls of the source: *; i = inactive; ? = inconclusive; / = not tested or not shown; [ ] = another dose, or the depositor's remark. Unless noted, the call rests on the fitted dose curve; in most records, active means well fitted curve in the direction sought with a large enough effect; inconclusive means small, poorly fitted or top-dose-only effect, or another doubt; inactive means no such curve, though single readings can be large; an effect the other way counts as inactive or inconclusive. Potency means the concentration at half of the fitted maximal effect.
SMILES,Vaccinia Venus,AMA1-RON2 inh,AmpC inh no detg,AmpC inh detg,SARS PLP yeast,VACV mCherry inh
CN1C/C(=C/c2ccncc2)C(=O)/C(=C/c2ccncc2)C1,7%,6%,-11%,-3%,-7%,-2%
CCOC(=O)c1c(-n2c(C)cc(C=C3C(=O)NC(=O)NC3=O)c2C)sc2c1CCCC2,/,-11%,0%,2%,-13%,/
COc1ccccc1CNC(=O)CCC1N=C2c3ccccc3N=C(SCc3ccc(C)cc3)N2C1=O (stereo not drawn),?,/,/,1%,/,?
CN1CC(=O)NC1=N,16%,/,/,/,/,4%
O=C1NCCCC1C(=O)N/N=C/c1cccc(O)c1 (stereo not drawn),-4%,10%,-9%,?,3%,i
O=C(/C=C/c1ccccc1)c1ccc(NC2=NCCCS2)cc1,-24%,-7%,28µM*,?,-24%,-8%
O=C(Nc1ccc(N2CCCCC2)c(S(=O)(=O)Nc2ccccc2Cl)c1)c1cccnc1,-7%,-2%,5%,/,-11%,-1%
O=S(=O)(c1cccnc1)N1CCN(c2nc(-c3cccs3)nc3ccccc23)CC1,-18%,/,/,/,/,-26%
CCc1ccc(S(=O)(=O)NCCc2csc(-c3cccnc3)n2)s1,-24%,12%,35µM*,3%,-13%,i
CS(=O)(=O)c1ccc(C(=O)OCC(=O)Nc2cccc(S(=O)(=O)N3CCCC3)c2)cc1,-12%,6%,-54%,-12%,0%,-5%
O=C(CSc1nnc(-c2ccc(Br)cc2)o1)N1CCN(C(=O)c2ccco2)CC1,5µM*,-24%,14%,?,-2%,0.63µM*
Cc1c(C(=O)NCc2ccco2)cnn1-c1ncc2c(n1)-c1ccccc1CC2,-28%,/,/,/,/,-15%
Cc1c(C(=O)NC2CCCCCC2)sc2ncnc(NCC3CCCO3)c12 (stereo not drawn),-9%,/,/,/,/,-10%
CN(C)c1cccc(C(=O)NCC2Cc3cccc(-c4cncnc4)c3O2)c1 (stereo not drawn),-4%,/,/,/,/,-13%
N#CCSc1nnc(-c2ccc3c(c2)OCO3)o1,?,2%,-6%,0%,0%,11µM*
O=C1C=C2C(=CCOC2O)O1 (stereo not drawn),11µM*,/,/,/,/,11µM*
Cc1c(C(=O)N/N=C/c2ccc(Cl)cc2)[nH]c2ccc(Cl)cc12,?,37%,14µM*,-12%,-67%,?
CCOC(=O)[C@H]1[C@H]2COc3ccc(Cl)cc3[C@@H]2N2C(=O)CN(Cc3ccccc3)C(=O)[C@@]12C,-1%,-4%,189%,5%,8.9µM*,i
CN(C)CCCN(C(=O)c1ccc([N+](=O)[O-])s1)c1nc2cc3c(cc2s1)OCCO3,/,-12%,3%,2%,0%,/
O=C(CN(c1ccc(Cl)cc1)S(=O)(=O)c1ccc(Cl)c([N+](=O)[O-])c1)NCCc1ccccc1,3%,11%,-34%,-1%,0%,-12%
COC(=O)c1cccc(C(=O)N2CCc3c(cnc(C)c3CNC(=O)/C=C/c3cccs3)C2)c1,-10%,/,/,/,/,-15%
Cc1cc(C)c2c(=O)n(CC(=O)NCCCN3CCOCC3)sc2n1,-3%,18%,14µM*,45µM*,-25%,0%
COCC(=O)Nc1cc(C(=O)N2CCN(C)C(c3ccccc3)C2)c2c(c1)nc(-c1ccncc1)n2C (stereo not drawn),-19%,/,/,/,/,i
CC1CC(C)CC(C)C(O)C(C#N)=CC=CCC(C2CCCC2C(=O)O)OC(=O)CC(O)C(C)C1 (stereo not drawn),1.1µM*,12%,/,/,/,?
N#Cc1ccc(C=NN2CCCCCC2)cc1,-6%,28µM*,/,/,/,-14%
SMILES,Vaccinia Venus,AMA1-RON2 inh,AmpC inh no detg,AmpC inh detg,SARS PLP yeast,VACV mCherry inh
O=C(COc1ccc(Br)cc1)Nc1ccccc1C(=O)NC1CC1,-1%,1%,3.2µM*,?,2%,-1%
COc1cnc(-c2ccccn2)nc1NC(C)C,?,-86%,-21%,2%,-8%,4.5µM*
Cc1ccc(C)c(CN2C[C@H](Sc3nc4ccccc4[nH]3)C[C@H]2C(=O)N2CCCN(C)CC2)c1,-9%,/,/,/,/,-18%
O=C(Nc1ccc([N+](=O)[O-])cc1)Nc1ccc(N2CCOCC2)c2nonc12,10µM*,-5%,-5%,0%,4%,?
O=C(CC1S/C(=N/N=C/c2c[nH]c3ccc(OCc4ccccc4)cc23)NC1=O)Nc1ccccc1 (stereo not drawn),-16%,-8%[2.32 µM],5µM*,?,-18%,i
COc1ccccc1N1CCN(c2nc(CNC(=O)C3CCOC(C)(C)C3)nc3ccccc23)CC1 (stereo not drawn),-9%,/,/,/,/,-12%
CN1CCN(C(=O)CC2(CC(=O)O)CCCC2)CC1,1%,-2%,-41%,?,-1%,-1%
O=C(Nc1ccc(-c2nnc3n2CCCCC3)cc1)c1cc2ccccc2o1,-4%,7%,47%,-1%,0%,i
CCCCCCN1C=C/C(=C\C=C(C#N)C#N)c2ccccc21,33%,-15%,-4%,?,-9%,21%
O=S(=O)(CCN1CCOCC1)c1ccc(Oc2ccc(S(=O)(=O)CCN3CCOCC3)cc2)cc1,2.2µM*,-1%,72%,0%,-3%,?
COc1ccc2c(c1)-c1c(sn(-c3ccccc3)c1=S)C(C)(C)N2,-23%,13µM*,-32%,-13%,-1%,-19%
Cc1cc(=O)n2nc(N3CCC(C(=O)NCc4ccccc4F)CC3)sc2n1,-3%,-2%,-3%,-8%,11µM*,-14%
Cc1ccc(CN2[C@H]3CCCC[C@@H]3OCCS2(=O)=O)cc1,-15%,/,/,/,/,i
CCOC(=O)c1ccc(NC(=O)Cn2nnc(-c3ccccc3F)n2)cc1,-10%,11%[11.6 µM],35µM*,-2%,9%,-14%
c1ccc(-c2ccccc2OCCOCCN2CCc3ccccc3C2)cc1,-25%,-9%,147%,4%,-1%,?
C#CCN(C[C@@H]1[C@@H](OC(=O)NCc2ccco2)[C@@H](OC(=O)NCc2ccco2)Cn2c(=O)n(CCCCCC)c(=O)n21)S(=O)(=O)c1ccc(C)cc1,-25%,2%,/,/,/,-19%
